BCLXL inh: Bcl-xL (human) inhibition | Q07817 | inhibition, % at 10.9 µM | GST-Bcl-xL / FITC-Bim BH3 peptide fluorescence polarization | AID 2129 | actives 0.7% (n = 320,000);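 active means inhibition above the mean of all tested compounds plus 3 SD, cutoff set per campaign, cut at about 30% in these data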;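 further: 0% = DMSO wells and 100% = unlabeled Bim-BH3 peptide competitor; inhibitors lower millipolarization by displacing the labeled peptide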
Target sequence (Q07817 whole entry, looked up): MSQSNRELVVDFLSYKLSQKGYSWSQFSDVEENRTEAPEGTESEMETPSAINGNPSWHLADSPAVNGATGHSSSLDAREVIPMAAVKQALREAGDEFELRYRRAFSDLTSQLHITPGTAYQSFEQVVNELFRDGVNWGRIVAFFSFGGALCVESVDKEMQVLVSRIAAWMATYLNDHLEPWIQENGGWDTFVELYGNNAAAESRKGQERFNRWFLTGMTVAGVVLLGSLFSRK
EBV gp42 inh: EBV gp42 inhibition; Q1HVG2; Fluorescence polarization binding assay, mP read-out; inhibition, % (tested at 21.74 µM); actives 0.42% (n = 220,000); in the data active means inhibition above about 50%
MCL1 BIM primary: disrupts human MCL1 binding to BIM-BH3 peptide | GST-MCL1 / FITC-Bim-BH3 fluorescence polarization | inhibition, % at 10.9 µM | actives 0.68% (n = 320,000) | AID 2057;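 active means inhibition above the mean inhibition of all tested compounds plus 3 SD, set per campaign, cut at about 40% in these data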;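 further: 0% = DMSO wells and 100% = unlabeled Bim-BH3 peptide control; higher means more loss of mP so more displacement of Bim peptide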
Target sequence (Q07820 whole entry, looked up): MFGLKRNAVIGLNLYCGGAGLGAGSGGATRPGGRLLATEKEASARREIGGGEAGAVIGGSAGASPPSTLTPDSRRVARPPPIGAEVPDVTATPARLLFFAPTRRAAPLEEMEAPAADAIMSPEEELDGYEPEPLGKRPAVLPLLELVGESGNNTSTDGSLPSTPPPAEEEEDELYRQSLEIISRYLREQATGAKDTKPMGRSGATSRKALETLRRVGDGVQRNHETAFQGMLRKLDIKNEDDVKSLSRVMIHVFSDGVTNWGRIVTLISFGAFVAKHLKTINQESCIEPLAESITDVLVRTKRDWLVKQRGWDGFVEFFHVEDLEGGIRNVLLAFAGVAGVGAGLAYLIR
GLD-1 RNA inh: GLD-1-TGE RNA interaction inhibition (C. elegans); Q17339; AID 2280; inhibition, % at 5.96 µM; purified GLD-1 + fluorescein TGE RNA, fluorescence polarization; actives 0.44% (n = 320,000);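 active means percent inhibition above a per-plate cutoff, the plate mean of test compounds plus 3 SD, cut at about 30% in these data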;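 further: 0% = DMSO wells with GLD-1 and probe and 100% = wells lacking GLD-1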
eLon inh: inhibitors of E. coli Lon protease. AID 602123. purified E. coli Lon protease, fluorescence polarization. inhibition, % at 7.94 µM. actives 0.42% (n = 360,000); in the data active means inhibition above about 13%, passing the limit was not always enough;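 further: 0% = enzyme with probe and DMSO and 100% = no enzyme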
MEX-5 binding: C. elegans MEX-5 TCR-2 RNA binding activity. Q9XUB2. MEX-5/FITC-TCR2 RNA binding, fluorescence polarization; active compounds read low. activity score (negative = inhibition of binding), % at 10 µM. actives 0.38% (n = 300,000). AID 1832;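 active means inhibition past about -25% in most replicates, and total fluorescence under double the plate's negative control median, limit read from the data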;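 further: 0% = DMSO and -100% = 5 µM competing unlabeled TCR2 RNA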
E coli Lon conf: confirmation of E. coli Lon protease inhibitors | inhibition, % at 7.94 µM | purified E. coli Lon, fluorescence polarization | actives 31% (n = 1,400) | shares compounds with eLon inh; in the data active means inhibition above about 16%;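 further: 0% = enzyme with probe and DMSO and 100% = no enzyme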
* = called active by the depositor; x = no result shown; + = active, no number. Most compounds without a hit are left out; they make up all but 1.5% or so of the library.

SMILES | BCLXL inh | EBV gp42 inh | MCL1 BIM primary | GLD-1 RNA inh | eLon inh | MEX-5 binding | E coli Lon conf
Cc1ccc(/C=C/C(=O)NCCCN2CCN(CCCNC(=O)/C=C/c3ccc(C)o3)CC2)o1 | 6 | 0 | 6 | -2 | 27* | 1 | -3
NC(=O)c1ccccc1NC(=O)COC(=O)CSCc1cccc(Cl)c1 | x | x | x | 5 | 1 | x | x
CC(=O)Nc1nc(C)c(Oc2ccccc2)c(=O)[nH]1 | 4 | -14 | 6 | 1 | 23* | -2 | -7
CCN(CC)c1ccc(C=Nc2cc(C)ccc2C)c(O)c1 | -4 | -3 | -1 | 6 | -5 | 0 | x
Cc1ccc(N(CC(=O)NC2CCCCC2)C(=O)CNC(=O)c2cccs2)cc1 | 0 | x | 2 | -1 | -11 | 2 | x
C(=Cc1cnc2ccccc2n1)c1ccc2c(c1)OCO2 | x | x | x | x | 96* | x | -17
O=C(c1c(O)c2ccccc2oc1=O)C1CCC1 | 2 | -7 | -1 | 9 | -11 | 1 | x
COc1ccc(C(C(=O)NC2CCCC2)N(CC2CCCO2)C(=O)Cn2nnc(-c3ccc(C)o3)n2)cc1 (stereo unspecified) | 4 | -4 | 4 | 7 | 18* | 1 | -10
COc1cccc(C2=NN(C(=O)C3CC3)C(O)(C(F)(F)F)C2)c1 (stereo unspecified) | x | x | x | x | -3 | x | x
C[C@@H]1CCCCO[C@@H](CN(C)C(=O)CCCN(C)C)[C@@H](C)CN([C@H](C)CO)C(=O)c2cc(NC(=O)CCC(F)(F)F)ccc2O1 | x | x | x | x | -1 | x | x
CC(NC(=O)c1ccccc1Cl)C1CC2CCC1C2 (stereo unspecified) | 1 | x | 4 | 0 | 17* | -1 | -4
COC(=O)C(Cc1ccc(O)cc1)NC(=O)C(C)NC(=O)c1ccc(C(C)(C)C)cc1 (stereo unspecified) | 5 | x | 6 | 8 | -9 | 1 | x
O=C(Nc1nc2c(Br)cccc2s1)C1CC1 | 4 | x | -3 | 1 | 23* | -1 | 81*
O=c1ccc(-c2ccc(S(=O)(=O)Nc3cccc([N+](=O)[O-])c3)s2)n[nH]1 | 6 | x | 1 | 4 | 0 | 2 | x
O=C1/C(=C/c2ccco2)SC(=S)N1CCC(=O)N1CCCCC1CCO (stereo unspecified) | 22 | x | 26 | -1 | -1 | 4 | x
CC(=O)NCCNC(=O)c1ccc(CSc2nc3ccccc3s2)cc1 | 4 | x | 10 | 1 | -5 | -2 | x
O=C(CN1CCCc2ccccc21)NC(=O)NCc1ccco1 | 10 | 3 | 16 | 6 | 53* | 1 | -3
CN1CCC[C@H]1CCNc1ccc2c(=O)c3ccccc3n(C)c2c1 | x | x | x | x | -4 | x | x
COc1ccc(CCNC(=O)CCNC(=O)c2ccco2)cc1OC | -3 | x | -2 | -9 | 22* | -3 | -4
CCN1CCN(CC(=O)Nc2cc(S(=O)(=O)N3CCCCC3)ccc2Cl)CC1 | x | x | x | -5 | -5 | x | x
O=C1CCCc2ccccc2N1Cc1ccc(Cl)cc1Cl | -2 | -9 | -6 | 0 | 18* | 2 | -1
O=C(Nc1ccncc1)Nc1cccc(Cl)c1Cl | x | x | x | x | -10 | -5 | x
O=C(CSc1nc2ccccc2o1)c1ccccc1 | -2 | -20 | -7 | -2 | 53* | 0 | 24*
CC(C)C(=O)NNC(=O)c1csc(-c2cccs2)n1 | -1 | -24 | 5 | 0 | 25* | -8 | 6
O=C(Nc1ccc(N2CCCCCC2)cc1)c1ccccc1Cl | 3 | 0 | 9 | 9 | 19* | 3 | 0
SMILES | BCLXL inh | EBV gp42 inh | MCL1 BIM primary | GLD-1 RNA inh | eLon inh | MEX-5 binding | E coli Lon conf
CC(C)c1onc(C(=O)Nc2cccnc2Cl)c1[N+](=O)[O-] | 4 | 7 | 11 | -1 | 19* | 1 | -17
CC1(CCC(=O)N2CCCC(N3CCN(c4ccc(F)cc4)CC3)C2)CC1 (stereo unspecified) | -1 | x | 3 | 2 | 13* | 1 | -7
Nc1ccc2cc3[nH]c4cc(N)ccc4c3nc2c1 | x | x | x | x | + | x | 146*
O=[N+]([O-])/C(C(Cl)=C(Cl)Cl)=C(\Nc1ccc(F)cc1)n1cncn1 | 3 | -23 | 2 | 7 | x | 2 | x
FC(F)Oc1ccc(NC(=S)NCc2ccccc2)cc1 | 11 | -19 | 18 | 2 | -2 | 0 | x
COc1ccc(NC(=O)Nc2cccc(C(F)(F)F)c2)cn1 | 9 | 1 | -1 | 22 | -4 | -1 | x
CC(C)c1ccc(NC(=O)Nc2nc(C(N)c3ccccc3Cl)cs2)cc1 (stereo unspecified) | x | x | x | x | -1 | x | x
[O-][n+]1ccccc1/C=C/c1ccccc1 | 3 | x | 7 | 1 | -8 | 2 | x
O=C(O)/C=C\C(=O)NC1CCCCC1 | 1 | -3 | 1 | 4 | 28* | -2 | 8
O=C(Oc1ccc2c3c(c(=O)oc2c1)CCCC3)c1cccs1 | 2 | 2 | -3 | 4 | 18* | 3 | 25*
CN(C)c1ccccc1-c1cc(NC=O)c2ncc(-c3cccc(C(F)(F)F)c3)n2c1 | x | x | x | x | + | x | +
COC(=O)c1c(NC(=O)CSc2nnc(C)c(=O)[nH]2)sc(C)c1C | 8 | 3 | 14 | -4 | -9 | 3 | x
CN(Cc1cccc(F)c1)C(=O)CNS(=O)(=O)c1ccc2ccccc2c1 | 9 | x | 6 | 2 | 1 | -2 | x
CC1(c2nc3ccccc3[nH]2)CCC(=O)N1C1CC1 (stereo unspecified) | x | x | x | x | -5 | x | x
COc1ccc(S(=O)(=O)N2CCCCC2)cc1NS(=O)(=O)c1ccccc1 | x | x | x | 5 | 3 | x | x
COc1cc(C)ccc1S(=O)(=O)NC(=O)C1(C)CCN1C(=O)Cc1ccc(Cl)cc1Cl (stereo unspecified) | x | x | x | x | -1 | x | x
C[C@@H]1CN([C@H](C)CO)C(=O)c2c(c3ccccc3n2C)-c2ccccc2CO[C@H]1CN(C)Cc1ccccc1 | x | x | x | x | 17* | x | -8
CC(C)OP(=O)(CCP(=O)(OC(C)C)OC(C)C)OC(C)C | 3 | 4 | 5 | 5 | 17* | 2 | -81
O=[N+]([O-])c1ccc(Nc2nc(N3CCOCC3)nc(N3CCOCC3)n2)cc1 | 2 | x | 1 | -2 | 17* | 0 | -2
C[C@H]1CN([C@@H](C)CO)C(=O)CCCn2nncc2CO[C@H]1CN(C)C(=O)NC1CCCCC1 | x | x | x | x | 13* | x | -3
CCOC(=O)C1CCCN(C(=O)c2ccc(S(=O)(=O)Nc3ccccc3OC)cc2)C1 (stereo unspecified) | 3 | x | 2 | 4 | 21* | x | -11
